“And” between values parts separate entries of the source, which are not always exact repeats. Equal values may be shown once. About 83,000 compounds went through this panel and 20% of them were active in at least one assay; those are over-represented in the sample as a whole.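 48-hour exposure, single concentration, 96-well plates; percent growth endpoint where 0 means no net growth. Active: below 10.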 A number with no mark means an inactive call. The source made the active and inactive calls.
What follows are molecules tested on MDA-MB-468 breast (assay: NCI-60 one-dose screen, 48 h (100 = growth as untreated, 0 = no growth, -100 = all killed)). Conditions: 10 µM unless noted.

Row | SMILES | growth
1 | COc1ccc([N+](=O)[O-])c(S(=O)(=O)c2ccc(Cl)cc2)n1 | 52%
2 | FC(F)(F)c1ccc(-c2nc(-c3nc4cc(Cl)c(Cl)cc4[nH]3)c3ccccn23)cc1 | 41.9%
3 | OC(Cc1cccnc1)c1ccccc1 (stereo not given) | 111%
4 | COc1cc(C)c(C2C(C#N)=C(N)Oc3n[nH]c(-c4cccs4)c32)cc1C(C)C (stereo not given) | 101%
5 | CC1(O)OC(COc2ccc(Cl)cc2)COC1O (stereo not given) | 105%
6 | O=C(/C=C/c1ccc(Cl)cc1)c1ccc(O)c(CN2CCN(c3cc4c(cc3F)c(=O)c(C(=O)O)cn4C3CC3)CC2)c1 | 40.9%
7 | O=C(N/N=C\c1ccc(-c2ccc(Br)cc2)o1)c1cc2oc(-c3cccc(C(F)(F)F)c3)cc2[nH]1 | 126%
8 | CC(C)(C)OC(=O)c1ccc(NCc2cc(O)ccc2O)cc1 | -17.6% (active)
9 | Cc1cc(C)nc(NS(=O)(=O)c2ccc(Nc3ccc4c5c(n(CCCN(C)C)c(=O)c4c3)-c3ccccc3C5=O)cc2)n1 | 111%
10 | O=C(Nc1ccc2c(ccn2Cc2ccccn2)c1)c1ccnnc1 | 89.7%
11 | O=C1/C(=C/c2ccc(O)cc2)CSc2ccc(Cl)cc21 | 30.2%
12 | S=C1CC(=S)NC(=S)N1 | 95.8%
13 | CC(=O)c1nc(Nc2ccc(C)cc2)sc1C | 93.1%
14 | COc1cc(/C=N/NC(=O)c2ccccc2Nc2cccc(C(F)(F)F)c2)ccc1O | 28.3%
15 | O=C(Nc1cccc([N+](=O)[O-])c1)c1cccc(C(=O)Nc2cccc([N+](=O)[O-])c2)c1 | 67.1%
16 | Cn1c(=O)c2[nH]c(=S)n(Cc3ccccc3)c2n(C)c1=O | 115%
17 | CC[C@@H]1C(=O)N(C)c2cnc(Nc3ccc(C(=O)NC4CCC(N5CCN(CC6CC6)CC5)CC4)cc3OC)nc2N1C(C)C (stereo not given in full) | -54.1% (active)
18 | CC[C@H](CO)Nc1nc(NCc2ccccc2)c2ncn(C(C)C)c2n1 | 85%
19 | CCOC(=O)c1ccc(NC(C)=O)o1 | 89.3%
20 | Clc1ccc(N2N=C(c3cccc(Nc4ccncc4)c3)CC2c2ccccc2)cc1 (stereo not given) | 74.1%

Row | SMILES | growth
21 | O=C(/C=C\c1ccc(Cl)c(Cl)c1)c1ccccc1 | 79.8%
22 | CN1C(=O)C(=Cc2coc3ccc(Br)cc3c2=O)C(=O)N(C)C1=O | 102%
23 | COc1nc2ccc(C)cc2cc1/C=[N+](\[O-])c1ccccc1 | 79.3%
24 | CC1(C)/C(=C\CO)C2CCC1C2 (stereo not given) | 101%
25 | CC(O)C(O)C(O)C(O)C(O)C(=O)NNc1ccccc1 (stereo not given) | 96.5%
26 | Cc1cc(Cl)nc(Nc2ccccc2)n1 | 105%
27 | CCN(CC)c1ccc2nc3c4ccccc4c(=NC(=O)c4ccccc4-c4c5ccc(N(CC)CC)cc5[o+]c5cc(N(CC)CC)ccc45)cc-3oc2c1 | -59.2% (active)
28 | CCNC(=O)Oc1ccc(/C(=C(\C)c2ccccc2)c2ccc(OCCCN(C)C)cc2)cc1 | 86.6%
29 | CCCCCCNC(=O)Oc1ccc(/C(=C(/C)c2ccccc2)c2ccc(OCCN3CCCCCC3)cc2)cc1 | 9.72% (active)
30 | O=C1c2c(c3c4cccnc4[nH]c3c3ccc4ccccc4c23)C(=O)N1O | 45.5%
31 | COc1cc(NC(N)=NCC(C)(C)COc2ccc(C(F)(F)F)cc2)cnc1C#N | 19.6%
32 | O=C1c2ccccc2C(=O)N1/N=C/c1ccc2c(c1)OCO2 | 103%
33 | CNC(=O)c1ccccc1Sc1ccc2c(/C=C/c3ccccn3)n[nH]c2c1 | 28%
34 | CCOC(=O)c1sc(NC(=O)COc2ccc(/C=C3\Cc4ccc(Cl)cc4C3=O)cc2)nc1C | 115%
35 | CC(=O)Nc1ccccc1-c1n[nH]c(=O)[nH]c1=O | 102%
36 | CC1OS(=O)OC1C (stereo not given) | 96.4% and 96.2%
37 | O=C(CC12CC3CC(CC(C3)C1)C2)NCCOCCOCCOCCNC(=O)c1cc2c(o1)C(=O)c1ccccc1C2=O | -34.8% (active)
38 | c1cncc(CNc2ccccc2-c2nnc(Nc3ccc4c(c3)OCO4)o2)c1 | -1.51% (active)
39 | COc1cc(C2=NN(C=O)C(c3cccc(Nc4ccnc5cc(Cl)ccc45)c3)C2)cc(OC)c1OC (stereo not given) | 59.2%
40 | O=C1NN(c2ccccc2)C(c2ccc(Cl)cc2)N2CCC[C@H]12 (stereo not given in full) | 98.7%
